Data reported in PubChem BioAssay AID1851 (National Center for Advancing Translational Sciences (NCATS), 2009).
Values joined by “and” are separate entries in the source; they are usually repeats but may differ in a detail not shown here. Equal entries are not always repeated. Hit rate of the full screen: of about 16,000 compounds, about 2,600 (16%) were called active. About 20% were inconclusive and are not listed. Only a sample is shown. A number with no mark means an inactive call. Calls come from the whole dose curve; as a rule, active = well fitted curve in the direction sought with a large enough effect; inconclusive = small, poorly fitted or top-dose-only effect, or effect the other way; inactive = no such curve, though single readings can be large or run the other way.

biological target: Cytochrome P450 2D6 (Homo sapiens) (UniProt P10635); experiment: Cytochrome panel assay with activity outcomes; details: recombinant CYP, pro-luciferin dealkylation, luminescence, p450-cyp2d6; series mostly up to 57.1 µM; activity, negative = inhibition: at the top concentration
Sequence (P10635 whole entry, looked up): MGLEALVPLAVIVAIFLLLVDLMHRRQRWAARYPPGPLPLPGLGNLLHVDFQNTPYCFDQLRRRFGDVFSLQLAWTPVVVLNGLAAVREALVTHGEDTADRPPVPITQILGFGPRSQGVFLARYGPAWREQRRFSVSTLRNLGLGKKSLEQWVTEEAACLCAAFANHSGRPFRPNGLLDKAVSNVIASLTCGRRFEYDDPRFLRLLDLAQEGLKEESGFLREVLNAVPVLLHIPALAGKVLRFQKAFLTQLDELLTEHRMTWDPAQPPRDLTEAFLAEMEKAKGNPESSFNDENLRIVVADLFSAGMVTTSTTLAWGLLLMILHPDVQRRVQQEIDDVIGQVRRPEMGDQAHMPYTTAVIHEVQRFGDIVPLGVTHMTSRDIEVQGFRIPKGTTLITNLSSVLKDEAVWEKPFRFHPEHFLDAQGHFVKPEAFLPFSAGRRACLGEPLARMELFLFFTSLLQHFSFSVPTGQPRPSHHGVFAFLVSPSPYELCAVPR
% is set by controls: 0 for no effect and ±100 for the full control effect.

Row | SMILES | AC50 | activity, negative = inhibition
1 | CC(C)COP(=O)(c1ccc(N(C)C)cc1)C(O)c1ccccc1F (stereo not given) |  | 3.33%
2 | CCCc1nnc(SCC(=O)N2CCCCC2)n1CC1CCCO1 (stereo not given) |  | -8.47%
3 | COc1ccc(C(=O)N2CCC[C@@]3(CCN(Cc4ccccc4)C3)C2)cc1 | 7.94 µM (active) | 
4 | CCC(=O)N1CCc2cc(S(=O)(=O)NC(C(=O)NCc3ccc(F)cc3)C(C)C)ccc21 (stereo not given) |  | 0.907%
5 | CN1CCN(c2ccnc(-c3cccc(NS(C)(=O)=O)c3)n2)CC1 |  | -0.74%
6 | CCc1nc(N2CCC3(CC2)OCCO3)c2nnn(Cc3ccccc3Cl)c2n1 |  | -15.5%
7 | CN(C)S(=O)(=O)Nc1ccccn1 |  | -5.07% [at 11.4 µM]
8 | O=C(c1cccc(F)c1)N1CCC2(CCN(Cc3cc(C(F)(F)F)cc(C(F)(F)F)c3)CC2)CC1 |  | 0.176%
9 | Cc1ccccc1OCCCN1CCCC1 | 14.1 µM (active) | 
10 | Cc1ccc(S(=O)(=O)N[C@H]2COC(=O)C/C=C\[C@@H](C)COC(=O)C/C=C\[C@@H]2C)cc1 |  | 15.5% [at 11.4 µM] and -2.8% [at 11.4 µM]
11 | CCOC(=O)N1CCN(C(=O)c2ccc(NC(C)=O)cc2)CC1 |  | 6.16%
12 | COc1cccc(-c2nccc(NCc3cccc(C)c3)n2)c1 | 10 µM (active) | 
13 | O=C(O)c1ccc(Sc2nnnn2-c2ccccc2)c([N+](=O)[O-])c1 |  | -11.6%
14 | Cc1ccc(NC(=O)NNS(=O)(=O)c2ccc(Br)cc2)cc1 |  | -4.79%
15 | COc1ncc2nc(-c3cc(F)cc(F)c3)c(=O)n(-c3ccccc3)c2n1 |  | 4.41%
16 | CCn1c(=O)[nH]c2ccccc21 |  | -7.63%
17 | CCc1noc(C)c1C(=O)Nc1nc(-c2cc(C)ccc2C)c(C)s1 |  | -10.5%
18 | CC1CC2=C(NC(=S)NC2c2ccc(F)cc2)/C(=C/c2ccc(F)cc2)C1 (stereo not given) |  | -6.34%
19 | S=c1[nH]c2cc(Cl)ccc2s1 |  | -23.7%
20 | CC(C)NC(=O)N1CC2(CCN(S(=O)(=O)c3ccccc3)CC2)C1 |  | 0.223%
21 | CCC(=O)Nc1ccccc1C(=O)OCC(=O)c1ccccc1 |  | -24.5%
22 | Cc1ccc(Cn2cnc3c(nnn3Cc3ccc(Cl)cc3)c2=O)cc1 |  | 11.9%

Row | SMILES | AC50 | activity, negative = inhibition
23 | COc1ccc(C)cc1NC(=O)CN1CCN(S(=O)(=O)c2ccc(F)cc2)CC1 |  | -21.5%
24 | COc1cccc(Cn2c(=O)c(-c3cccc(C#N)c3)nc3cnc(N4CCN(C)CC4)nc32)c1 | inactive | 
25 | O=C(Nc1cccc(F)c1)N1CC2(CCN(C(=O)c3cc(C(F)(F)F)cc(C(F)(F)F)c3)CC2)C1 |  | -2.33%
26 | Nc1nc2c(ncn2[C@@H]2C=C[C@@H](CO)C2)c(=O)[nH]1 |  | 4.55% [at 11.4 µM]
27 | Cc1nonc1NCn1nnc2ccccc21 |  | 8.37%
28 | COc1ccc(CNc2ncncc2-c2ccccc2OC)c(OC)c1 | 12.6 µM (active) | 
29 | O=Nc1ccc(NOC(=O)c2ccc(Br)cc2)cc1 |  | 8.91%
30 | CCN=C(N)CSS(=O)(=O)O |  | -8.26% [at 11.4 µM]
31 | O=C(CNc1cccc(Cl)c1)c1ccc(Cl)cc1 | 0.447 µM (active) | 
32 | Cc1cc2c(cc1C)-c1nnc(-c3ccc4ccccc4n3)n1C(C)(C)C2 |  | 15.6%
33 | CCCCCCCCC[n+]1cccc2c3ccccc3ccc21 | 0.0708 µM (active) | 
34 | Cc1c(NCc2cc(Cl)ccc2O)c(=O)n(-c2ccccc2)n1C | 6.31 µM (active) | 
35 | CCOc1ccc(N/N=C(/C#N)C(N)=O)cc1 |  | -4.83%
36 | COc1ccc(OC[C@@H](CO)OC)cc1 |  | -7.62% [at 11.4 µM]
37 | CC(Oc1ccc(O)cc1)(P(=O)(O)O)P(=O)(O)O |  | 13.1%
38 | CC(C)(C)N(NC(=O)c1ccccc1)C(=O)c1cccc(C(=O)N(NC(=O)c2ccccc2)C(C)(C)C)c1 |  | -27.5%
39 | O=C(NNC(=O)C1CCN(S(=O)(=O)c2ccc(Cl)cc2)CC1)c1ccc(Cl)cc1 |  | -4.04%
40 | O=c1c(-c2cc(F)cc(F)c2)nc2cnc(N3CCNCC3)nc2n1C1CC1 |  | -10.9%
41 | O=C(O)COc1ccc(-c2nccc(-c3cccs3)n2)cc1 |  | -18.2%
42 | C[C@@H](C(=O)Nc1ccc2ccccc2c1)[C@H]1C[C@]1(C)[C@H](NC(=O)c1cnccn1)c1ccccc1 | 0.1 µM (active) | 
43 | O=C(O)c1ccccc1C(=O)NNc1ccc(Cl)cc1 |  | 11.1%
44 | COc1ccc(-n2c(=O)cnc3cnc(N4CCNCC4)nc32)cc1 |  | 4.72%

Row | SMILES | AC50 | activity, negative = inhibition
45 | CCOc1ccc(N2C(=O)/C(=C/c3cccs3)N(CC(=O)OC)C2=S)cc1 |  | -8.94%
46 | N#Cc1cccc(-c2nccc(NCc3cccnc3)n2)c1 |  | -0.221%
47 | COc1ccccc1CNc1ccnc(-c2ccccc2Cl)n1 | 12.6 µM (active) | 
48 | CCOc1ccc(/C(O)=C2/C(=O)C(=O)N(CCOCCO)C2c2cccnc2)cc1 (stereo not given) |  | 0.201%
49 | O=C(Cc1ccc(Br)cc1)OCC(=O)c1ccc2c(c1)OCCO2 |  | -1.3%
50 | COC(=O)[C@@]1(Cc2ccccc2)[C@H]2c3cc(C(=O)N4CCCC4)n(Cc4cccc5ccccc45)c3C[C@H]2CN1C(=O)c1ccccc1 |  | 2.77%
51 | Cc1ccc(OCCOCCn2ccnc2)c(Br)c1 | 1 µM (active) | 
52 | Clc1ccccc1-c1cc(NCc2cccnc2)ncn1 |  | -2.97%
53 | N#Cc1cc(-c2ccc(Cl)cc2)cnc1Sc1ccc(F)cc1 |  | 12.5%
54 | CN(C)c1ncc2nc(-c3cc(F)cc(F)c3)c(=O)n(Cc3cccs3)c2n1 |  | -2.95%
55 | Cc1ccc(CNC(=O)COC(=O)c2cnccn2)cc1 |  | 0.988%
56 | CCCn1nc(NC(=O)CC(C)C)c2cc3ccccc3nc21 |  | -8.32%
57 | COCCn1c(=O)cnc2cnc(Nc3ccccc3)nc21 |  | -5.45%
58 | CCC(O)CNc1nc(-n2nc(C)cc2C)nc2sc3c(c12)CC(C)(C)OC3 (stereo not given) |  | -8.4%
59 | CCCCCN=c1ccn(Cc2ccccc2)c2ccccc12 | 10 µM (active) | 
60 | Fc1ccccc1NC(=S)NCCc1ccccc1 | 15.8 µM (active) | 
61 | C1CCc2nnnn2CC1 |  | -1.71%
62 | O=C(Nc1cccc([N+](=O)[O-])c1)c1ccc(CSc2ccccc2)cc1 |  | -4.86%
63 | Clc1ccc(Cn2c(CN3CCCC3)nc3ccccc32)cc1 | 1.26 µM (active) and 794 nM (active) | 
64 | CCc1ccc2[nH]c(O)c(N=Nc3nc(-c4ccccc4)cs3)c2c1 |  | -11.2%
65 | C/C(=N\n1nnnc1Nc1ccccc1)c1ccc(N)cc1 |  | 2.96%
